From PubChem BioAssay (NCATS) come the findings set out here.

A short description of test [1]: qHTS of pediatric cancer cell lines to identify multiple opportunities for drug repurposing: Primary screen for SJ-GBM2 cells (AID 1347091). The method, boiled down:
(§1)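 Viability measured as metabolically active cells via CellTiter-Glo luminescence following 48 hours of compound exposure, 11-point dilutions in confirmatory testing. 500-1,000 cells/well plated 5 hours before dosing; controls were DMSO and 2.3 µM bortezomib.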
A general note: qHTS replaces the single test concentration by a dilution series.

Test [2] is described as follows: qHTS of pediatric cancer cell lines to identify multiple opportunities for drug repurposing: Primary screen for A673 cells (AID 1347092). Note: nearly all actives have a fitted effect of over 45% in size. The method, boiled down:
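A673 cells (500-1,000 cells/well) were treated 48 hours at 37 degrees C with compounds at 11-point (0.78 nM to 46 µM) or 8-point (0.59 nM to 46 µM) dilutions. Viability read by CellTiter-Glo luminescence; concentration-response curves fitted.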

A short description of test [3]: qHTS of pediatric cancer cell lines to identify multiple opportunities for drug repurposing: Primary screen for SK-N-MC cells (AID 1347093). The method, boiled down:
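Metabolically active cells were quantified by ATP-dependent luminescence (CellTiter-Glo, 15 min at room temperature) following 48 h treatment. Cells had been plated at 500-1,000 per well and settled for 5 h beforehand.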

Test [4] can be described thus: qHTS of pediatric cancer cell lines to identify multiple opportunities for drug repurposing: Primary screen for TC32 cells (AID 1347089). Note: nearly all actives have a fitted effect of over 60% in size. The method, boiled down:
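TC32 cells, 500-1,000/well in growth medium, compound-treated 48 h at 37 °C; viability from CellTiter-Glo luminescence. Primary screen: MIPE 11-point (0.78 nM–46 µM final), NPC 8-point (0.59 nM–46 µM final); confirmatory at 11-point dilutions.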

The nature of test [5]: qHTS of pediatric cancer cell lines to identify multiple opportunities for drug repurposing: Primary screen for DAOY cells (AID 1347090). Note: nearly all actives have a fitted effect of over 55% in size. In a few lines: as §1

Molecules are shown by their SMILES. Inconclusive results are not listed. Calls of active or inactive are those of the source. Calls come from the whole dose curve; as a rule, active = well fitted curve in the direction sought with a large enough effect; inconclusive = small, poorly fitted or top-dose-only effect, or another doubt; inactive = no such curve, though single readings can be large; an effect the other way counts as inactive or inconclusive.
Potency is the fitted concentration of half-maximal effect.

In the case of `COC1=C2C[C@@H](C)C[C@H](OC)[C@@H](O)[C@@H](C)C=C(C)[C@H](OC(N)=O)[C@@H](OC)C=CC=C(C)C(=O)NC(=CC1=O)C2=O`, the Potency was 743 nM (active) in test [1], 4.69 µM (active) in test [2] and 1.05 µM (active) in test [3].

With `NC(=O)Nc1cc(-c2ccc(CN3CCOCC3)cc2)sc1C(N)=O`, the Potency was 0.523 µM (active) in test [4], 59 nM (active) in test [1], 5.9 µM (active) in test [2] and 0.105 µM (active) in test [3].

Turning to `O=C(O)C=Cc1ccc(Cn2ccnc2)cc1`, the Potency entry in test [4], in test [1], in test [2] and in test [3] was “inactive” in each case.

`COc1cc(CCc2cc(NC(=O)c3ccc(N4C[C@@H](C)N[C@@H](C)C4)cc3)n[nH]2)cc(OC)c1`: in test [2], the Potency is 14.8 µM (active).

`CC(C)c1cnn2c(NCc3ccccc3)cc(NCCCCCCN)nc12`: the Potency entry in test [4] is “inactive”. In addition, the Potency in test [5] is 4.69 µM (active); in test [2], 5.9 µM (active).

For `CN(CC(=O)N(Cc1ccc(C2CCCCC2)cc1)c1ccc(C(=O)O)c(O)c1)S(=O)(=O)c1c(F)c(F)c(F)c(F)c1F`, the Potency result in test [4] was “inactive”. In test [3], the Potency is 1.48 µM (active).

Consider `COc1cc2c(cc1OC)[C@@H]1C(=O)c3ccc4c(c3O[C@@H]1CO2)C=CC(C)(C)O4`, for which the Potency in test [5] was 0.0743 µM (active); in test [1] it was 18700 nM (active); in test [2] it was 0.0743 µM (active); in test [3], 0.148 µM (active).

Regarding `O=C(Nc1nnc(-c2ccco2)o1)c1cc(-c2ccccc2)nc2ccccc12`, the results for the Potency in test [5] and in test [3] were 14.8 µM (active) and 11.8 µM (active), respectively.

As to `CC(C)NC[C@@H](C(=O)N1CCN(c2ncnc3c2[C@H](C)C[C@H]3O)CC1)c1ccc(Cl)cc1`, the figures for the Potency in test [5], in test [1] and in test [2] were 5.9 µM (active), 3320 nM (active) and 11.8 µM (active), respectively.

Consider `C[C@H]1[C@@H](OC(=O)CCC(=O)O)O[C@@H]2O[C@@]3(C)CC[C@@H]4[C@H](C)CC[C@@H]1[C@@]24OO3`, for which the Potency in test [4] was 14.7 µM (active); in test [5], 11.8 µM (active); in test [2], 5.9 µM (active); in test [3], 0.935 µM (active).
